Source: PubChem (National Center for Advancing Translational Sciences (NCATS))
Rows were chosen to be rich in hits. Some 4.6% of all compounds tested hit in one or more screens of this group.
Tau fibril ThT: inhibitors of human tau fibril formation, thioflavin T binding; P10636; recombinant tau K18 P301L, heparin-induced fibrillization, ThT fluorescence; Potency, µM (series often up to 57.4 µM), for the others: top-dose activity, negative = inhibition, most hits filed as inhibitors; actives 2.1% (n = 270,000); AID 1460; also: potency is read from the fitted curve at half-maximal effect; nearly all actives have a fitted effect of over 55% in size
Target sequence (P10636 561-689 P618L limits assumed): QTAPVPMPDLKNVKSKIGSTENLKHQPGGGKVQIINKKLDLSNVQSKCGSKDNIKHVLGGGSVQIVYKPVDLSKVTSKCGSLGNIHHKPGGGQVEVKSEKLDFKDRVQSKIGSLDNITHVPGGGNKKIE
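In this qHTS, human K18 P301L tau is incubated with compound and heparin for 6 hr at 37 C, and Thioflavin T fluorescence then reports fibril load.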
Tau FP inhib: inhibitors of human tau fibril formation; P10636; K18 P301L tau heparin fibrillization, Alexa594 FP, 6 h; Potency, µM (top dose mostly 57.7 µM), for inactives: at the highest dose activity, negative = inhibition, most hits filed as inhibitors; actives 0.39% (n = 280,000); AID 1468; also: potency is read from the fitted curve at half-maximal effect; nearly all actives have a fitted effect of over 55% in size
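Read-out: fluorescence polarization of Alexa 594-labeled tau (0.24 uM), 555 nm excitation, 632 nm emission. Mixtures held 15 uM unlabeled K18 P301L, compound and 20 uM heparin, pH 7 acetate buffer, incubated 6 hr at 37 C.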
PNC assembly inh: blocks assembly of the perinucleolar compartment; PC3M PTB-GFP, PNC prevalence imaging, 16 h; stronger effect = lower value; activity change (PNC), negative = inhibition, % at 10 µM; actives 3.1% (n = 140,000);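 active = readout at or below -70, meaning at least 70% loss of cells showing the perinucleolar compartment, a nuclear body marking cancer cells; inconclusive = readout between -30 and a set limit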;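 also: plate controls were DMSO wells for no effect and camptothecin positive control wells for full effect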
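Compounds are pinned in duplicate onto adhered PC3M cells stably expressing GFP-tagged PTB and incubated 16 h at 37 C. Cells are then fixed, nuclei stained with Hoechst, and PNC-positive cells counted.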
TRb-SRC2 inh: TRbeta-SRC2 interaction inhibition; TRbeta-SRC2 peptide binding, fluorescence polarization; receptor liganded with 1 µM T3; Potency, µM (top dose mostly 106 µM), inactives show at the highest dose activity change, negative = inhibition, most hits filed as inhibitors; actives 0.065% (n = 280,000); AID 1469;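 also: potency is read from the fitted curve at half-maximal effect; plate controls were bound peptide for no effect and peptide without receptor for full effect; nearly all actives have a fitted effect of over 50% in size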
Target sequence (P10828 whole entry, looked up): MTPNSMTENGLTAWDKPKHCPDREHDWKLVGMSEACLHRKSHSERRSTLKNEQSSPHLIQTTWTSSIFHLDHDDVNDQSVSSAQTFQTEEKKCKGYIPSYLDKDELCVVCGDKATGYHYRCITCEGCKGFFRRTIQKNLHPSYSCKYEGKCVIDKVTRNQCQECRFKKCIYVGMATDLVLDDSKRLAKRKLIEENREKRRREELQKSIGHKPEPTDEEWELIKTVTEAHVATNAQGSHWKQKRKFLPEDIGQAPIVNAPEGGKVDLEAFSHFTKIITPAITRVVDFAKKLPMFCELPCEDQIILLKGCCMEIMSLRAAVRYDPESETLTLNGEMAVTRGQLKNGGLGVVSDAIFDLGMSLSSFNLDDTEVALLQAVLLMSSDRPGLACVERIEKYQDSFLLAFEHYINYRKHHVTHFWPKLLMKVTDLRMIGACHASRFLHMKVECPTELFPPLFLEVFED
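Assay buffer: 20 mM Tris-HCl, 100 mM NaCl, 10% glycerol, 1 mM EDTA, 0.01% NP-40, 1 mM DTT, 1 uM T3, 5% DMSO; TRb LBD 0.6 uM, Texas Red SRC2 20 nM; FP after 5 hr.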
Tau fluor counter: counter-screen for tau fibril formation inhibitors. tau K18 P301L Alexa594 fluorescence, heparin fibrillization. Potency, µM (titrated, usually from 57.7 µM), for inactives: top-dose activity change, negative = decrease. actives 0.93% (n = 280,000). AID 1463; also: potency is read from the fitted curve at half-maximal effect; nearly all actives have a fitted effect of over 55% in size
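Human tau K18 P301L (15 uM unlabeled, 0.24 uM Alexa 594-labeled) in 100 mM sodium acetate pH 7 with 20 uM heparin, 6 hr at 37 C. ThT 30 uM added, 1 hr ambient; Alexa 594 FP and total fluorescence read at 555/632 nm.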
TexasRed fluor: Texas Red fluorescence interference in TRb-SRC2 counter-screen; TRb/SRC2 Texas Red total fluorescence interference; actives 0.29% (n = 280,000); AID 1479; Potency, µM (doses to about 106 µM), inactives show at the highest dose fluorescence change, negative = quenching; active = well fitted curve in either direction with a large enough effect; inconclusive = small, poorly fitted or top-dose-only effect; also: potency is read from the fitted curve at half-maximal effect
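Human TRb ligand-binding domain at 0.6 uM with 20 nM Texas Red SRC2 peptide in Tris buffer containing 1 uM T3 and 5% DMSO, incubated with compound 5 h at ambient temperature. Total fluorescence (555/632 nm) calculated as parallel + 2 × perpendicular.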
Active calls of the source: *; ? = inconclusive; nt = not tested or not shown; [ ] = another dose, or the depositor's remark. Unless noted, calls follow the shape of the dose curve; as a rule, active = well fitted curve in the direction sought with a large enough effect; inconclusive = small, poorly fitted or top-dose-only effect, or another doubt; inactive = no such curve, though single readings can be large; an effect the other way counts as inactive or inconclusive. Unless noted, % is scaled to controls: 0 for no effect and ±100 for the full control effect.

SMILES | Tau fibril ThT | Tau FP inhib | PNC assembly inh | TRb-SRC2 inh | Tau fluor counter | TexasRed fluor
Cc1ccc(OCC(=O)Nc2ccccc2Sc2ccccc2)c([N+](=O)[O-])n1 | -8% | -6% | -107* | 6% | ? | -1%
CC1Oc2ccccc2C=C1/C=C1/SC(N2CCOCC2)=NC1=O (stereo not given) | ? | 1% | 19 | 0% | -7% | -2%
COc1ccc(/C=C/C(=O)c2ccc(O)cc2O)cc1 | 11µM* | -15% | nt | 3% | ? | -6%
CN1CCN(CC(=O)n2c3c(c4ccccc42)CCCC3)CC1 | -16% | 3% | ? | 2% | -7% | -1%
NC(=O)[C@@H]1[C@@H]2C(=O)N(c3ccc(F)cc3)C(=O)[C@@H]2[C@H]2C=Cc3ccccc3N21 | 14µM* | ? | nt | 3% | -25% | 4%
COc1cc(NC(=O)NCCn2nnc3cc(S(=O)(=O)N(C)C)ccc32)cc(OC)c1OC | 8% | 0% | nt | 5% | -1% | -2%
COc1ccc(CN=Cc2c(C(=O)O)[nH]c3ccccc23)cc1 | -2% | -4% | nt | 2% | -3% | 3%
CCC1=NN2C(=N)/C(=C\c3ccc(OCc4cc(=O)n5nc(CC)sc5n4)c(OC)c3)C(=O)N=C2S1 | 11µM* | -11% | nt | 4% | -22% | -2%
CCOC(=O)c1c(/N=C/N(C)C)sc(/C=N/Nc2ccccc2)c1-c1ccc(Cl)cc1 | ? | 18% | ? | 1% | ? | -1%
Cc1ccc(CNC(=O)C(CC(C)C)NS(=O)(=O)c2ccc3c(c2)oc(=O)n3C)cc1 (stereo not given) | 3% | -13% | nt | -10% | -4% | -3%
C/C(=N\Nc1nc2ccccc2s1)c1ccc(Br)s1 | ? | ? | nt | -3% | 11µM*[quencher] | -4%
CCCCOc1cccc(C(=O)Nc2ccc3oc(-c4cccnc4)nc3c2)c1 | -15% | -14% | nt | -1% | -21% | -3%
CCOP(=O)(OCC)C(Nc1ccc(C(=O)O)cc1)c1ccccc1 (stereo not given) | -5% | -2% | nt | 2% | -7% | -2%
O=S(=O)(Nc1ccc(-c2csc(-c3ccccc3)n2)cc1)c1ccccc1 | 1% | ? | -16 | 8% | ? | -3%
Cc1c2cnn(CC(=O)N3CCN(c4ccccc4)CC3)c(=O)c2c(C)n1Cc1ccc(F)cc1 | -3% | -12% | nt | -2% | -3% | 1%
CCN(CC)C(=O)COC(=O)c1cc(-c2ccco2)nc2ccccc12 | ? | -8% | nt | 1% | -12% | 35µM*[quencher]
CCOC(=O)CC1=C(C(=O)OCC)C(c2cc(OC)c(OC)cc2OC)C(C#N)=C(N)O1 (stereo not given) | -20% | -3% | ? | -8% | -13% | -1%
Cc1ccccc1C(=O)NNC(=S)Nc1cccc(C(F)(F)F)c1 | 12% | -7% | -112* | -7% | -1% | -8%
Cc1c(N=C2C=C(Br)C(=O)C(Br)=C2)c(=O)n(-c2ccccc2)n1C | 16µM* | 25µM* | nt | 1% | 16µM*[quencher] | 1%
Cc1cc(C(C)(C)C)c(O)c(C)c1CC1=NCCN1 | -11% | 7% | 40 | -2% | -7% | 2%
Nc1ccc(N)c(Cl)c1 | nt | nt | nt | ? | nt | -20%
COc1ccc(/C=N/Nc2nnc(Cc3ccc(OC)c(OC)c3)c(=O)[nH]2)cc1OC | 14% | 4% | 4 | -2%[53 µM] | 7% | -2%[53 µM]
Cc1nc(Nc2ccc(Cl)cc2Cl)sc1C(=O)Nc1ccccc1 | ? | -16% | ? | 1% | ? | -4%
Cc1cc(NC(=O)c2ccccc2F)n(-c2nc3ccccc3[nH]2)n1 | 2% | -4% | 30 | 9% | -26% | -5%
CC1=NN(c2nc(-c3ccc(C)cc3)cs2)C(=O)C1N=Nc1cccc(C)c1 (stereo not given) | 2µM* | ? | ? | 6% | -28% | -1%
SMILES | Tau fibril ThT | Tau FP inhib | PNC assembly inh | TRb-SRC2 inh | Tau fluor counter | TexasRed fluor
CCOC(=O)c1[nH]ncc1[C@@H]1C[C@H]2CN(Cc3cccc(Cl)c3)C(=O)[C@]23CCCN13 | -18% | -2% | nt | -7% | -12% | -1%
COc1cccc(-c2cc(C(F)(F)F)c(C#N)c(=O)[nH]2)c1 | 6% | 1% | nt | -3% | 3% | -2%
CCCC(=O)Nc1c(-c2ccccc2)c(=O)c(C)nn1-c1ccc(C)cc1 | -7% | 3% | nt | -7% | -9% | -5%
CC(=O)/C(N=Nc1ccc(C(=O)O)cc1)=C(\C)O | -12% | -7% | nt | -3% | -11% | -3%
O=c1[nH]c2ccc(Br)cc2c(-c2ccccc2)c1N1CCOCC1 | -15% | -4% | 1 | 10% | -15% | -3%
Cc1ccc2nc(/C(C#N)=C\c3ccc(N4CCOCC4)o3)[nH]c2c1 | 13µM* | ? | 17 | -20% | ? | -4%
COc1ccc(-c2noc(CSc3nnc(-c4ccncc4)n3-c3ccc(OC)cc3)n2)cc1 | ? | -3% | nt | ? | -19% | 0.25µM*[quencher]
O=C1NC(=O)C2C3c4ccccc4C(c4ccccc43)C12 (stereo not given) | 2% | -7% | -9 | -6% | -1% | -1%
CSc1nc2ccc(NS(=O)(=O)c3ccccc3F)cc2s1 | -5% | 3% | -9 | -4% | -11% | -4%
O=C1C=CC2=C3c4cc(O)c(O)cc4C[C@@]3(O)COC2=C1 | 8.9µM* | ? | nt | -18% | ? | 14%
O=c1oc2ccccc2cc1-c1csc(NN=C2CCCCC2)n1 | ? | -9% | ? | -12% | 25µM*[quencher] | -10%
COc1cccc(/C=N/N2C(=O)CSC2=S)c1O | 16µM* | ? | ? | -3% | ? | 0%
COc1ccc(-c2nc(N)nc(C)c2Oc2ccccc2Br)c(O)c1 | -13% | -6% | ? | -7% | 18µM*[quencher] | -5%
COc1ccc(CN2CCN(C(=O)c3cc(OC)c(OC)c(OC)c3)CC2)cc1OC | -1% | 4% | -100* | -4% | 2% | 1%
CCc1ccc(C2CC(=O)N3CN(c4ccccc4)CSC3=C2C#N)cc1 (stereo not given) | 32µM* | ? | 32 | 2% | ? | 0%
COc1cc(NS(C)(=O)=O)ccc1Nc1c2ccccc2nc2ccccc12 | 14µM* | -1% | nt | 1% | ? | -4%
CN1/C(=C/C=C(C#N)C#N)C=Cc2ccccc21 | ? | 25µM* | nt | ? | ? | ?
COc1ccc(-n2c(C)cc(C(=O)Cn3nnc4ccccc4c3=O)c2C)cc1 | -4% | -3% | ? | 0% | -20% | -4%
Cc1nc2scc(-c3cccs3)c2c(=O)n1CC(=O)O | -4% | 0% | -80* | -8% | 0% | 1%
O=C(O)c1ccc(-c2ccc(/C=N/Nc3ccc([N+](=O)[O-])cc3)o2)cc1 | nt | -6%[0.0958 µM] | nt | 0% | 11%[0.0958 µM] | -11%
Cc1ccc(/C(C#N)=C\c2ccc(N3CCOCC3)o2)cc1 | 10µM* | ? | -26 | -4% | ? | 13%
CC(=O)c1c(N2CCOCC2)nc(=S)n(-c2ccccc2)c1C | 3% | -8% | ? | -8% | -6% | -3%
CCN(CC)S(=O)(=O)c1ccc(N2CCN(S(=O)(=O)c3ccc4c(c3)OCCO4)CC2)nc1 | -7% | 12% | -91* | -6% | -17% | 0%
